Results on 58 compounds are retold here after PubChem BioAssay AID1508607 (The Scripps Research Institute Molecular Screening Center, 2020).

Each structure is given as a SMILES string. Screen size: about 2,300 compounds; about 20 (0.9%) were called active. Many of the other results were omitted from the sample, so actives are more common in it than they were. A number with no mark means an inactive call.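 The calls were made as follows: active = mean percent activation across replicates above the counterscreen hit cutoff of 9.17%; inactive = the rest.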

Sequence of Glucose-dependent insulinotropic receptor (Homo sapiens) (Q8TDV5 whole entry, looked up): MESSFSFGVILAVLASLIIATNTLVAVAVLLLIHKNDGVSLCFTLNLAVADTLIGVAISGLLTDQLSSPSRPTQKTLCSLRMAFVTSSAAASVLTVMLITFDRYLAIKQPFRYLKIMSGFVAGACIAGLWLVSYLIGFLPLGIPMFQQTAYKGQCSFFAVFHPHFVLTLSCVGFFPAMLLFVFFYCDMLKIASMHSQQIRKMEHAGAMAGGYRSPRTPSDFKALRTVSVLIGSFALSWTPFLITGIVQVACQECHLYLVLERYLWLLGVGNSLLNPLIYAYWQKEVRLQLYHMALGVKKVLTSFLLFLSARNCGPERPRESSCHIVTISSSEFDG

The assay has as its target Glucose-dependent insulinotropic receptor (Homo sapiens) (UniProt Q8TDV5). Nature of the assay: GPR119 activators in beta-arrestin cells, confirmation, counter-screen for GPR151 activator project, cell-based, PathHunter beta-arrestin, luminescence, set 2 (AID 1508607).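 Also: 0% = median of sample wells and 100% = wells given EA reagent.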 As to conditions: 90 min, at 11.2 µM, stronger effect = higher value.
In the case of `C=CCN1C(=O)/C(=C2\SC(N3CCCCC3)=NC2=O)c2cc(Br)ccc21`, the activation is 2.45%. Next, `CC1CCN(Cc2nnnn2CC(=O)NCC2CCCO2)CC1` (stereo not drawn): 4.51%; `O=C(Nc1cc(Cl)ccc1Cl)c1ccccc1O`: -0.02%; `CC1CCC(=NNC(=O)c2ccccc2O)CC1` (stereo not drawn): -3.51%.

`Cc1ccc(S(=O)(=O)N2CCCC2CNC(=O)C(=O)NC2CCCC2)cc1` (stereo not drawn): the activation is -1.44%. Next, `CCOC(=O)N1CCN(C(=S)Nc2ccc(C)cc2)CC1`: 2.12%; `Cc1c(Cl)cccc1NS(=O)(=O)c1c(C(C)C)cc(C(C)C)cc1C(C)C`: 9.78% (active). Consider `c1ccc(Oc2nc(NC3CC3)c3ncn(-c4ccsc4)c3n2)cc1`, for which the activation is 10.5% (active). Take `COc1cccc(C(=O)Nc2ccc(-n3nncc3-c3ccc(OC)c(OC)c3)cc2)c1`: the activation was 5.22%. Next, `COC(=O)C1=C(N)n2c(s/c(=C\c3ccc(Cl)cc3)c2=O)=C(C(=O)OC)C1c1ccc(Cl)cc1` (stereo not drawn): -5.44%; `Cc1cc2oc3c(c(=O)c2cc1C)C(c1ccc(O)cc1)N(CCCN1CCOCC1)C3=O` (stereo not drawn): 2.08%; `Cc1ccccc1-n1cc(-c2ccccc2)[nH]c1=S`: -4.28%. Next, `CN1CCN(c2cc(-c3cn[nH]c3)ccc2NC(=O)Cc2cccc(Cl)c2)CC1`: 11.6% (active).

With `CCn1c(SC(C)C(=O)OC)nc2c(c1=O)SC(C)C2` (stereo not drawn), the activation was -0.05%. In the case of `CCC(Sc1nc(NC2CCCCC2)c2ccccc2n1)C(=O)Nc1ccc2c(c1)OCO2` (stereo not drawn) it was 0.68%. In the case of `CCNC(=O)C(=O)Nc1ccc(OC)cc1` it was -1.66%; in that of `C=CCNC(=O)c1cccc(NS(=O)(=O)c2ccc(Cl)cc2)c1`, 4.37%. In the case of `CC1Oc2cccnc2N(Cc2cccc(C#N)c2)C1=O` (stereo not drawn) it was 0.9%; in that of `O=c1oc2ccc3ccccc3c2cc1-c1nnc(Nc2ccc(Oc3ccc4ccccc4c3Cl)c(Cl)c2)s1`, 0.97%; in that of `COc1ccc(C[C@H](N)C(=O)N[C@@H]2[C@@H](CO)OC(n3cnc4c(N(C)C)ncnc43)[C@@H]2O)cc1` (stereo partly drawn), -4.23%.

In the case of `COc1ccc(CCn2c(-c3ccc(Cl)cc3)csc2=Nc2ccc(F)cc2)cc1OC`, the activation was 0.18%.

In the case of `COC(=O)c1ccccc1NC(=O)c1cc2ccccc2oc1=O`, the activation is 2.29%. In the case of `O=C(CNc1ccccc1)N/N=C/c1cccc(Oc2ccccc2)c1` it was -3.18%; in that of `CSC1=NCCN1C(=O)COc1ccc2ccccc2c1`, -1.84%; in that of `CCOC(=O)c1nc(NCc2ccccc2)c2ccccc2n1`, 2.75%. Next, `CCCCCCCCCCCCCC/C(C(=O)O)=C(\C)C(=O)O`: -2.17%; `CCC(C)OC(=O)C1=C(C)NC(=O)NC1c1cc(Br)ccc1OC` (stereo not drawn): 1.91%. Next, `O=C(CNc1ccccc1)N/N=C/c1cc([N+](=O)[O-])ccc1O`: -3.89%; `CN(C)c1ccc(/C=C(\C#N)C(N)=C(C#N)C#N)cc1`: 4.1%.

Consider `O=C(O)c1cc([N+](=O)[O-])c(C(=O)O)cc1Oc1ccc(Cl)cc1`, for which the activation was 3.33%. In the case of `CCOc1ccccc1CNCc1c(C(=O)O)c(C)n(Cc2cccc(Cl)c2)c1C` it was -3.17%. With `Cc1ccc(Nc2nc(Cl)nc(N3CCOCC3)n2)cc1Cl`, the activation is -1.69%. Regarding `COc1ccc(NS(=O)(=O)c2ccc(NC(=S)NC(C)=O)cc2)cc1`, the activation was 3.81%.

Take `Cn1c(SCc2ccc(F)cc2)nc2ccc(C(=O)N3CCC(C(N)=O)CC3)cc21`: the activation was 0.07%. `CCOc1ccc(/C=C2\SC(=S)N(CC(=O)Nc3ccc(O)cc3)C2=O)cc1`: the activation is -3.84%. In the case of `CC1CC(C)(C)NC(=S)N1CC(=O)N1CCN(Cc2ccc3c(c2)OCO3)CC1` (stereo not drawn) it was -1.14%. In the case of `CCC1CN(CCNC(=O)c2ccc(C(C)=O)s2)Cc2cc(OC)ccc2O1` (stereo not drawn), the activation was 2.67%. Consider `COc1ccc(/C(C)=N/NC(=O)C(C)Nc2ccc(Cl)cc2)cc1` (stereo not drawn), for which the activation was -2.32%. Next, `Cc1ccc(-n2nc3c(c2NC(=O)C2(c4ccc(Cl)cc4)CCCC2)CSC3)cc1`: 3.08%. Next, `CCOC(=O)C1CCCN(c2c(Nc3cccc(C)c3)c(=O)c2=O)C1` (stereo not drawn): -2.19%; `COc1ccc(C(=O)Nn2c(-c3ccc(F)cc3)nc3ccccc3c2=O)cc1Br`: -2.33%. As for `CC(=O)c1c(C)[nH]c(C(=O)N2CCN(c3ncccn3)CC2)c1C`, the activation is -3.09%. In the case of `CC(=O)c1ccc(N2CCN(C(=O)c3cc4c(C)nc5ccccc5c4o3)CC2)cc1` it was 0.66%; in that of `O=C(COc1ccc(Cl)cc1Cl)Nc1c2c(nn1-c1ccc(F)cc1)CSC2`, 3.41%. In the case of `COc1ccc(OC)c(-n2c(O)c(/C=C3\C=CC=N3)c(=O)[nH]c2=O)c1` it was 1.81%; in that of `CCOc1cc(/C=C2/C(=N)N3OC(C)=CC3=NC2=O)ccc1OCc1ccc2c(c1)OCO2`, 2.7%; in that of `Cc1c(C(=O)NCCC2CCCN2C)sc2ncnc(NCc3ccco3)c12` (stereo not drawn), 3.32%. Next, `CCc1nnc(NC(=O)CSc2nc3cccnc3n2Cc2ccccc2)s1`: 0.71%. With `O=C(COc1ccccc1[N+](=O)[O-])N/N=C/c1ccc(Br)cc1`, the activation is 0.11%. Next, `Cc1cc(OCC(=O)Nc2sc(C)c(C)c2C(N)=O)ccc1Br`: 3.41%. In the case of `CCOC(=O)c1cnc2c(OC)cccc2c1N1CCN(CC)CC1` it was -1.9%; in that of `C=CCOc1ccc(/C=C2\NC(=S)N(c3ccc(OC)cc3)C2=O)cc1`, 1.06%; in that of `CN(C)c1ncc(/C=C2/C(=O)NC(=S)N(c3ccccc3F)C2=O)cn1`, 0.14%. Next, `CCc1ccc(C2CC(c3ccccc3)Nc3nc(N)nn32)cc1` (stereo not drawn): 3.26%; `N#CC1=C2SCN(Cc3ccccc3)CN2C(=O)CC1c1cccc(F)c1` (stereo not drawn): -1.21%; `CCN(CC)S(=O)(=O)c1ccc(-c2csc(=Nc3ccccc3OC)n2CC)cc1`: -1.01%. As for `COc1ccc(Br)cc1CNC(=O)Cc1c(C(=O)O)[nH]c2ccccc12`, the activation is 4.16%. Next, `C=CCNc1nnc(-c2cc3c(CO)cnc(C)c3oc2=O)s1`: -2.69%.
